Where “and” joins values, the source holds several entries; their conditions need not be identical. Equal values may be shown once. Records with an inconclusive call do not appear. Calls of active or inactive are those of the source. Unless noted, calls come from the whole dose curve; as a rule, active = well fitted curve in the direction sought with a large enough effect; inconclusive = small, poorly fitted or top-dose-only effect, or another doubt; inactive = no such curve, though single readings can be large; an effect the other way counts as inactive or inconclusive.
Legend:
[1] = target: Cellular tumor antigen p53 (Homo sapiens) (UniProt P04637); test: Primary qHTS for small molecule compounds that upregulate eGFP-tagged delta133p53alpha (in N-terminal) cells. (AID 2060322); settings: NCI-H358 eGFP-delta133p53alpha fluorescence, 24 h; activation: stronger effect = higher value; note: nearly all actives have a fitted effect of over 75% in size; note: potency is the fitted concentration of half-maximal effect;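 for activation: cells pre-induced with doxycycline then dosed without doxycycline; series mostly up to about 56 µM; 0% = DMSO vehicle and 100% = reference activator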
Procedure, shortened: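 NCI-H358 cells pre-induced 24 h with 10 ng/ml doxycycline for eGFP-delta133p53alpha, plated dox-free and exposed 24 h at 37C to titrated compounds. Fixed, Hoechst-stained; gated GFP peak intensity by laser scanning cytometry, normalized to DMSO (0%) and 57.5 uM 5-azacytidine (100%).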

[2] = target: Cellular tumor antigen p53 (Homo sapiens) (UniProt P04637); test: Primary qHTS for small molecule compounds that upregulate eGFP-tagged delta133p53alpha (in C-terminal) cells. (AID 2060324); note: potency is the fitted concentration of half-maximal effect
Procedure, shortened: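 Readout: filtered GFP peak intensity of gated cells (laser scanning cytometer), normalized plate-wise to intraplate controls, DMSO wells = 0% activity. Cells: NCI-H358 D133p53a-eGFP, dox 100 ng/ml 24 h beforehand, then compound 24 h, 37 °C.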

[3] = target: Aldehyde dehydrogenase, mitochondrial (Homo sapiens) (UniProt P05091); test: qHTS for Inhibitors of the Aldehyde Dehydrogenase Family (ALDH2) Validation screens (AID 2061302; active = well fitted inhibition curve with a large enough effect; title and protocol of this record describe different tests;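 note: plate controls were DMSO vehicle for no effect and maximal DPI positive control response for full effect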)
[4] = target: Aldehyde dehydrogenase, mitochondrial (Homo sapiens) (UniProt P05091); test: qHTS for Inhibitors of the Aldehyde Dehydrogenase Family (ALDH2) Confirmatory screens (AID 2061303; active = well fitted inhibition curve with a large enough effect; title and protocol of this record describe different tests; note: % is set by controls: 0 for no effect and ±100 for the full control effect; nearly all actives have a fitted effect of over 45% in size)
[5] = qHTS for Inhibitors of the Aldehyde Dehydrogenase Family (ALDH1A2, ALDH1A3, ALDH2, ALDH3A1) (AID 2061307); note: % is set by controls: 0 for no effect and ±100 for the full control effect; nearly all actives have a fitted effect of over 50% in size
[6] = target: Aldehyde dehydrogenase, mitochondrial (Homo sapiens) (UniProt P05091); test: qHTS for Inhibitors of the Aldehyde Dehydrogenase Family (ALDH2) Primary screen (AID 2061308);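 note: plate controls were vehicle for no effect and reference inhibitor for full effect; nearly all actives have a fitted effect of over 55% in size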
[7] = target: Retinaldehyde dehydrogenase 3 (Homo sapiens) (UniProt P47895); test: qHTS for Inhibitors of the Aldehyde Dehydrogenase Family (ALDH1A3) Confirmatory screens (AID 2061311); note: % is set by controls: 0 for no effect and ±100 for the full control effect; nearly all actives have a fitted effect of over 60% in size
[8] = target: Retinaldehyde dehydrogenase 3 (Homo sapiens) (UniProt P47895); test: qHTS for Inhibitors of the Aldehyde Dehydrogenase Family (ALDH1A3) Validation screen (AID 2061312); note: % is set by controls: 0 for no effect and ±100 for the full control effect; nearly all actives have a fitted effect of over 45% in size
[9] = target: Retinal dehydrogenase 2 (Homo sapiens) (UniProt O94788); test: qHTS for Inhibitors of the Aldehyde Dehydrogenase Family (ALDH1A2) Confirmation screens (AID 2061314); note: % is set by controls: 0 for no effect and ±100 for the full control effect; nearly all actives have a fitted effect of over 65% in size
[10] = target: Retinaldehyde dehydrogenase 3 (Homo sapiens) (UniProt P47895); test: qHTS for Inhibitors of the Aldehyde Dehydrogenase Family (ALDH1A3) Primary screen (AID 2061315);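 note: plate controls were DMSO vehicle for no effect and reference inhibitor for full effect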
[11] = target: Aldehyde dehydrogenase 1A1 (Homo sapiens) (UniProt P00352); test: qHTS for Inhibitors of the Aldehyde Dehydrogenase Family (ALDH1A1) Confirmatory screens (AID 2061316); note: nearly all actives have a fitted effect of over 65% in size

Sequence of Cellular tumor antigen p53 (Homo sapiens) (P04637 whole entry, looked up): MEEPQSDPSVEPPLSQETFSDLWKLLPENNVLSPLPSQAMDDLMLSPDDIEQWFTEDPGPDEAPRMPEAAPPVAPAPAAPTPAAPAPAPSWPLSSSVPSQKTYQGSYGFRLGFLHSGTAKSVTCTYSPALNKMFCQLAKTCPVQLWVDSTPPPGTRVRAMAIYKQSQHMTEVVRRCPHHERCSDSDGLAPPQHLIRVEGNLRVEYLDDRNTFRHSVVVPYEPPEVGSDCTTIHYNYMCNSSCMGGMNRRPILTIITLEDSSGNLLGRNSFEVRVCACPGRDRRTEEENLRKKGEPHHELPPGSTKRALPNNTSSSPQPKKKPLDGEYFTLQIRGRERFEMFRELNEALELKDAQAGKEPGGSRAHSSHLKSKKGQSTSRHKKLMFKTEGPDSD

CCCC[C@@]1(C2CCCC2)Cc2cc(OCC(=O)O)c(Cl)c(Cl)c2C1=O
inactive: activation [1] -7.36% | Potency [2] | Potency [3]

NCCCNCCCCNCCCN
inactive: activation [1] -8.4% | Potency [2] | Potency [3]

Nc1ccn([C@H]2O[C@H](CO)[C@@H](O)C2(F)F)c(=O)n1
inactive: activation [1] 7.37% | Potency [2] | Potency [3]

CNc1cc(NS(=O)(=O)c2ccc(N)cc2)nc(NC)n1
inactive: activation [1] -5.43% | Potency [2] | Potency [3]

COc1cc2c(CCNC(C)=O)c[nH]c2cc1O
inactive: activation [1] -10.8% | Potency [2] | Potency [3]

Cc1cccc(C(=O)NCN2CCN(c3ccccc3C#N)CC2)c1
inactive: activation [1] -16.7% | Potency [2] | Potency [3]

O=c1cc(O)cc(/C=C/c2ccc(O)c(O)c2)o1
inactive: activation [1] -54.7% | Potency [2] | Potency [3]

c1cnc(N2CCN(Cc3ccc4c(c3)OCO4)CC2)nc1
inactive: activation [1] 8.37% and 9.57% | Potency [2] | Potency [3]

O=c1[nH]c(=O)c2nc3ccccc3nc2[nH]1
inactive: activation [1] -4.5% | Potency [2] | Potency [3]

CNCCNS(=O)(=O)c1cccc2cnccc12
inactive: activation [1] -55.4% | Potency [2] | Potency [3]

NC[C@@H]1O[C@H](C23CC4CC(CC(C4)C2)C3)Cc2c1ccc(O)c2O
inactive: activation [1] 44.4% | Potency [3]
active: Potency [2] 23.9 µM

NC1CCN(O)C1=O (centres undefined)
inactive: activation [1] -20% | Potency [2] | Potency [3]

COc1ccccc1N1CCN(CCN(C(=O)c2ccc(F)cc2)c2ccccn2)CC1
inactive: activation [1] 5.52% | Potency [2] | Potency [3]

Nc1nc2c(cnn2CCc2ccccc2)c2nc(-c3ccco3)nn12
inactive: activation [1] -28.5% | Potency [2] | Potency [3]

CC(=O)Oc1cc(C(C)C)c(OCCN(C)C)cc1C
inactive: activation [1] -0.837% and 6.26% | Potency [2] | Potency [3]

Cc1nc2n(c(=O)c1CCN1CCC(c3noc4cc(F)ccc34)CC1)CCCC2O (centres undefined)
inactive: activation [1] 3.58% | Potency [2] | Potency [3]

CSc1ccc2c(c1)C(N1CCN(C)CC1)Cc1ccccc1S2 (centres undefined)
inactive: activation [1] 48% | Potency [2] | Potency [3]

Cc1cc(N)c2ccccc2[n+]1CCCCCCCCCC[n+]1c(C)cc(N)c2ccccc21
inactive: activation [1] 10% | Potency [2] | Potency [3] | Potency [4] | Potency [5] | Potency [6] | Potency [7] | Potency [8] | Potency [9] | Potency [10] | Potency [11]

CCN(CC)CCNC(=O)c1ccc(NS(C)(=O)=O)cc1
inactive: activation [1] -1.7% | Potency [2] | Potency [3]

C=CCN1CCc2cc(O)c(O)cc2C(c2ccccc2)C1 (centres undefined)
inactive: activation [1] -43.2% | Potency [2] | Potency [3]

Oc1ccc(C2CNCc3sccc32)cc1O (centres undefined)
inactive: activation [1] 8.23% | Potency [2] | Potency [3]

NO
inactive: activation [1] -15.6% | Potency [2] | Potency [3]

COc1ccc2c(c1OC)C(=O)O[C@@H]2[C@H]1c2c(cc3c(c2OC)OCO3)CCN1C
inactive: Potency [2] | Potency [3]
active: Potency [1] 21.9 µM

C=CCn1c(=O)c2c(nc(-c3ccc(S(=O)(=O)O)cc3)n2C)n(C)c1=O
inactive: activation [1] -9.98% | Potency [2] | Potency [3]

CCOC(=O)C1=C(C)NC(C)=C(C(=O)OC)C1c1cccc([N+](=O)[O-])c1 (centres undefined)
inactive: activation [1] -7.72% | Potency [2] | Potency [3]

CN1CCc2cc(NC(=O)Nc3cccnc3)ccc21
inactive: activation [1] -9.58% | Potency [2] | Potency [3]

OCCN1CCN(CCCN2c3ccccc3C=Cc3ccccc32)CC1
inactive: activation [1] -10.7% and -5.62% | Potency [2] | Potency [3]

COc1ccc(NC(=O)c2ccc(-c3ccc(-c4noc(C)n4)cc3C)cc2)cc1N1CCN(C)CC1
inactive: activation [1] -47.1% | Potency [2] | Potency [3]

[N-]=[N+]=Nc1ccc(C(=O)CSC[C@H](NC(=O)CC[C@H](N)C(=O)O)C(=O)NCC(=O)O)cc1
inactive: activation [1] -38.2% | Potency [2] | Potency [3]

CCOC(=O)c1cnc2c(cnn2CC)c1NN=C(C)C
inactive: activation [1] 11.7% and -44.5% | Potency [2] | Potency [3] | Potency [4] | Potency [5]

Oc1cc2c(c(Cl)c1O)CCNCC2c1ccccc1 (centres undefined)
inactive: activation [1] -28% | Potency [2] | Potency [3]

Cc1ccc(O)c(N=Nc2ccccc2)n1
inactive: activation [1] 34% | Potency [2] | Potency [3]

CCCN(CCc1ccccc1)C1CCc2c(O)cccc2C1 (centres undefined)
inactive: activation [1] -29.6% | Potency [2] | Potency [3]
